According to PubChem BioAssay (EPA / NIEHS):
Values joined by “and” are separate entries in the source; they are usually repeats but may differ in a detail not shown here. Identical values can stand only once. A structure can be active in one record and inactive in another. Active and inactive are the calls of the source. The calls were made as follows: active = hit-call score of the fitted dose curve at least 0.9, where 1 is the maximum; inactive = score below 0.9.

What was measured:
[1] = read-out: Vascular endothelial growth factor receptor 2 (Homo sapiens) (UniProt P35968); assay: BSK_4H_VEGFRII: BioMAP Diversity Plus: 4H Assay for Vascular endothelial growth factor receptor 2 (VEGFR2) Biomarker Activity (AID 2283031); conditions: primary human endothelial cells (HUVEC); actives raise or lower the signal;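 as to AC50: cell-surface VEGFR2 protein level quantified by ELISA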
Summary of the method: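 VEGFRII levels on human vascular endothelial primary cells were determined by ELISA at 24 hours post-dosing, with gain- or loss-of-signal fitted against DMSO controls.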

[2] = read-out: Human Leukocyte Antigen - DR isotype (HLADR), HLA-DRA (gene 3122); assay: BSK_BE3C_HLADR: BioMAP Diversity Plus: BE3C Assay for Human Leukocyte Antigen - DR isotype (HLADR) Biomarker Activity (AID 2283032); conditions: primary human bronchial epithelial cells; actives raise or lower the signal
Summary of the method: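 BioMAP BE3C format: human bronchial epithelium, 24 h compound treatment, ELISA detection of HLA-DR, with bidirectional analysis relative to DMSO.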

[3] = read-out: Vascular cell adhesion molecule 1 (VCAM1), VCAM1 (gene 7412); assay: BSK_4H_VCAM1: BioMAP Diversity Plus: 4H Assay for Vascular cell adhesion molecule 1 (VCAM1) Biomarker Activity (AID 2283033); conditions: primary human endothelial cells (HUVEC); actives raise or lower the signal
Summary of the method: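 In this human endothelial (HUVEC) system, biomarker ELISA was run 24 h after compound addition, and total protein in parallel wells was assessed by SRB at 560 nm; DMSO served as negative control.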

[4] = read-out: Interferon-gamma inducible Protein 10 (IP10), CXCL10 (gene 3627); assay: BSK_BE3C_IP10: BioMAP Diversity Plus: BE3C Assay for Interferon-gamma inducible Protein 10 (IP10) Biomarker Activity (AID 2283034); conditions: primary human bronchial epithelial cells; actives raise or lower the signal
Summary of the method: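 BE3C cells (human bronchial epithelial, primary); 24 h exposure; ELISA for IP-10; DMSO-referenced bidirectional fit.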

[5] = read-out: Monokine induced gamma interferon (MIG), CXCL9 (gene 4283); assay: BSK_BE3C_MIG: BioMAP Diversity Plus: BE3C Assay for Monokine induced gamma interferon (MIG) Biomarker Activity (AID 2283035); conditions: primary human bronchial epithelial cells; actives raise or lower the signal
Summary of the method: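 hu bronchial epithelial 1° cells, 24 h cpd; MIG by ELISA; bidirectional fit, DMSO = baseline.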

[6] = read-out: Transforming growth factor beta 1 (TGFb1), TGFB1 (gene 7040); assay: BSK_BE3C_TGFb1: BioMAP Diversity Plus: BE3C Assay for Transforming growth factor beta 1 (TGFb1) Biomarker Activity (AID 2283036); conditions: primary human bronchial epithelial cells; actives raise or lower the signal
Summary of the method: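 TGF-b1 measured via ELISA, 24 h after chemical dosing of human bronchial epithelial cells (BE3C). Overt cytotoxicity assessed in parallel by SRB (0.1%, TCA-fixed, 560 nm); analysis bidirectional relative to DMSO.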

[7] = read-out: Plasminogen activator inhibitor-1 (PAI1), SERPINE1 (gene 5054); assay: BSK_BE3C_PAI1: BioMAP Diversity Plus: BE3C Assay for Plasminogen activator inhibitor-1 (PAI1) Biomarker Activity (AID 2283037); conditions: primary human bronchial epithelial cells; actives raise or lower the signal
Summary of the method: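 In this multiplexed primary-cell system, bronchial epithelial cells receive test chemical and are sampled at 24 h. PAI-1 is read by ELISA, with DMSO serving as negative control for bidirectional fitting.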

[8] = read-out: urokinase plasminogen activator (uPA), PLAU (gene 5328); assay: BSK_BE3C_uPA: BioMAP Diversity Plus: BE3C Assay for urokinase plasminogen activator (uPA) Biomarker Activity (AID 2283038); conditions: primary human bronchial epithelial cells; actives raise or lower the signal
Summary of the method: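 Measured by ELISA: uPA from human primary bronchial epithelial cells 24 h after chemical treatment. Values derive from bidirectional curve fitting with DMSO serving as negative control. Total protein by SRB staining in parallel wells flagged overt cytotoxicity.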

[9] = read-out: Urokinase-type plasminogen activator receptor (uPAR), PLAUR (gene 5329); assay: BSK_BE3C_uPAR: BioMAP Diversity Plus: BE3C Assay for Urokinase-type plasminogen activator receptor (uPAR) Biomarker Activity (AID 2283039); conditions: primary human bronchial epithelial cells; actives raise or lower the signal
Summary of the method: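 Chemically treated human bronchial epithelial cells (lung primary) are assayed for uPAR by ELISA after 24 h, with data fitted in both directions using DMSO as negative control.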

[10] = read-out: Interleukin-6 (IL6), IL6 (gene 3569); assay: BSK_CASM3C_IL6: BioMAP Diversity Plus: CASM3C Assay for Interleukin-6 (IL6) Biomarker Activity for (AID 2283040); conditions: primary human coronary artery smooth muscle cells; actives raise or lower the signal
[11] = read-out: Tissue plasminogen activator (tPA), PLAT (gene 5327); assay: BSK_BE3C_tPA: BioMAP Diversity Plus: BE3C Assay for Tissue plasminogen activator (tPA) Biomarker Activity (AID 2283041); conditions: primary human bronchial epithelial cells; actives raise or lower the signal
Summary of the method: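 Using human lung primary bronchial epithelial cells, tPA was measured by ELISA 24 h after dosing; data fitted relative to DMSO.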

[12] = read-out: Interleukin-8 (IL8), CXCL8 (gene 3576); assay: BSK_CASM3C_IL8: BioMAP Diversity Plus: CASM3C Assay for Interleukin-8 (IL8) Biomarker Activity (AID 2283042); conditions: primary human coronary artery smooth muscle cells; actives raise or lower the signal;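 also: IL-8 protein level quantified by ELISA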
[13] = read-out: Human Leukocyte Antigen - DR isotype (HLADR), HLA-DRA (gene 3122); assay: BSK_CASM3C_HLADR: BioMAP Diversity Plus: CASM3C Assay for Human Leukocyte Antigen - DR isotype (HLADR) Biomarker Activity (AID 2283043); conditions: primary human coronary artery smooth muscle cells; actives raise or lower the signal;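 also: cell-surface HLA-DR protein level quantified by ELISA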
[14] = read-out: Macrophage colony-stimulating factor (MCSF), CSF1 (gene 1435); assay: BSK_CASM3C_MCSF: BioMAP Diversity Plus: CASM3C Assay for Macrophage colony-stimulating factor (MCSF) Biomarker Activity (AID 2283044); conditions: primary human coronary artery smooth muscle cells; actives raise or lower the signal;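 also: M-CSF protein amount quantified by ELISA after 24 h exposure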
[15] = read-out: Low-density lipoprotein receptor (LDLR), LDLR (gene 3949); assay: BSK_CASM3C_LDLR: BioMAP Diversity Plus: CASM3C Assay for Low-density lipoprotein receptor (LDLR) Biomarker Activity (AID 2283045); conditions: primary human coronary artery smooth muscle cells; actives raise or lower the signal;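 also: LDLR protein level on the cell surface quantified by ELISA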
[16] = read-out: Monocyte Chemoattractant Protein-1 (MCP1), CCL2 (gene 6347); assay: BSK_CASM3C_MCP1: BioMAP Diversity Plus: CASM3C Assay for Monocyte Chemoattractant Protein-1 (MCP1) Biomarker Activity (AID 2283046); conditions: primary human coronary artery smooth muscle cells; actives raise or lower the signal;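 also: MCP-1 level quantified by ELISA 24 h after dosing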
[17] = BSK_CASM3C_Proliferation: Cell Proliferation Assessment in the BioMAP Diversity Plus: CASM3C Assay (AID 2283047); conditions: primary human coronary artery smooth muscle cells;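 also: sulforhodamine B total protein stain as relative cell number at 560 nm; sub-confluent cells exposed 48 h before staining; fitted both ways against DMSO so gain or loss of cell number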
[18] = read-out: Monokine induced gamma interferon (MIG), CXCL9 (gene 4283); assay: BSK_CASM3C_MIG: BioMAP Diversity Plus: CASM3C Assay for Monokine induced gamma interferon (MIG) Biomarker Activity (AID 2283048); conditions: primary human coronary artery smooth muscle cells; actives raise or lower the signal;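 also: MIG protein level measured by ELISA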
[19] = read-out: serum amyloid A (SAA), SAA1 (gene 6288); assay: BSK_CASM3C_SAA: BioMAP Diversity Plus: CASM3C Assay for serum amyloid A (SAA) Biomarker Activity (AID 2283049); conditions: primary human coronary artery smooth muscle cells; actives raise or lower the signal;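 also: SAA protein level quantified by ELISA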
[20] = BSK_CASM3C_SRB: Viability Assessment in the BioMAP Diversity Plus: CASM3C Assay (AID 2283050); conditions: primary human coronary artery smooth muscle cells;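 also: total protein by SRB staining as cytotoxicity measure in parallel cultures; cells exposed to compound for 24 h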

Measured: AC50

CCCCCOC(=O)c1ccccc1C(=O)OCCCCC
active: [3] 18.5 µM
inactive: all other assays above

C[C@]12C=CC3=C4CCC(=O)C=C4CC[C@H]3[C@@H]1CC[C@@H]2O
active: [4] 29.2 µM | [10] 13 µM | [11] 3.97 µM
inactive: all other assays above

CCCCCCCCOC(=O)c1ccc(C(=O)OCCCCCCCC)c(C(=O)OCCCCCCCC)c1
inactive: all assays above

Nc1ccc(Oc2ccc(N)cc2)cc1
inactive: all assays above

Cc1ccc(N=C=O)cc1N=C=O
active: [4] 20 µM | [13] 28.5 µM | [17] 20 µM
inactive: all other assays above

CCNS(=O)(=O)C(F)(F)C(F)(F)C(F)(F)C(F)(F)C(F)(F)C(F)(F)C(F)(F)C(F)(F)F
active: [2] 5.32 µM and 36.7 µM and 30 µM | [3] 19.3 µM and 16.9 µM and 25.2 µM | [4] 13.9 µM and 21.1 µM and 14 µM | [5] 44.4 µM and 29.5 µM | [6] 12 µM | [7] 19.3 µM and 4.88 µM and 4.37 µM | [8] 41.5 µM | [9] 21.2 µM and 30 µM | [11] 13 µM | [12] 17 µM | [13] 8.6 µM
inactive: [1] | [5] | [8] | [9] | [10] | [11] | [12] | [13] | [14] | [15] | [16] | [17] | [18] | [19] | [20]

CCOC(=O)[C@]1(c2ccccc2)Oc2ccccc2[C@@H]1N
active: [2] 20 µM | [3] 7.44 µM | [13] 31 µM | [15] 23.4 µM
inactive: all other assays above

CCC(C)c1ccc(O)cc1 (stereo unspecified)
inactive: all assays above

ClC1=C(Cl)[C@]2(Cl)[C@H]3[C@H]([C@@H]4C=C[C@H]3C4)[C@@]1(Cl)C2(Cl)Cl
inactive: [2] | [5] | [6] | [8] | [9] | [10] | [11]
active: [1] 29.4 µM | [3] 33.9 µM | [4] 30.3 µM | [7] 34 µM | [12] 37.4 µM | [13] 34 µM | [14] 29 µM | [15] 32.6 µM | [16] 34 µM | [17] 34.3 µM | [18] 31.6 µM | [19] 31.7 µM | [20] 31.3 µM

CN(C)c1ccc(C(=O)c2ccc(N(C)C)cc2)cc1
active: [17] 2 µM
inactive: all other assays above

Clc1ccc(C(c2ccc(Cl)cc2)C(Cl)Cl)cc1
inactive: [5] | [8] | [9] | [10] | [11] | [12] | [18] | [19] | [20]
active: [1] 26.1 µM | [2] 30.5 µM | [3] 25 µM | [4] 32.2 µM | [6] 34.6 µM | [7] 34.4 µM | [13] 25.2 µM | [14] 15.2 µM | [15] 5.11 µM | [16] 32.1 µM | [17] 32.1 µM

Cc1ccc(N)c(N)c1
active: [3] 8.05 µM
inactive: all other assays above

O=[N+]([O-])C(Br)(CO)CO
active: [3] 27.1 µM | [8] 4.02 µM | [12] 34.3 µM | [13] 29.5 µM | [16] 28.1 µM | [17] 24.7 µM | [18] 32.7 µM | [19] 30.3 µM | [20] 32.7 µM
inactive: all other assays above
